Experimental data: the supplement of paper PMC8728848
Shown is part of a subset that was picked to be rich in the strongest signals.

Assays:
Test in all cases: glycan array binding signal (z-score within array); higher = stronger binding
Settings in all cases: glycan notation: IUPAC condensed, linker removed
[1] = target: Gal(b1-4)GlcNAc(b1-3)Gal(b1-4)GlcNAc(b1-2)Man(a1-3)[Gal(b1-4)GlcNAc(b1-3)Gal(b1-4)GlcNAc(b1-2)Man(a1-6)]Man(b1-4)GlcNAc(b1-4)[Fuc(a1-6)]GlcNAc
Outline: (§1)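 Columns mapping to the same glycan were averaged after glycan names were converted to IUPAC-condensed notation. The data come from 3228 arrays in the Consortium for Functional Glycomics database, limited to those with an available protein sequence. Binding is reported as a within-array Z-score averaged across arrays of one protein sequence and across linkers.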

[2] = target: Gal(b1-4)GlcNAc(b1-3)Gal(b1-4)GlcNAc(b1-3)Gal(b1-4)GlcNAc(b1-2)[Gal(b1-4)GlcNAc(b1-3)Gal(b1-4)GlcNAc(b1-3)Gal(b1-4)GlcNAc(b1-6)]Man(a1-6)[Gal(b1-4)GlcNAc(b1-3)Gal(b1-4)GlcNAc(b1-3)Gal(b1-4)GlcNAc(b1-2)Man(a1-3)]Man(b1-4)GlcNAc(b1-4)[Fuc(a1-6)]GlcNAc
Outline: as §1

[3] = target: Gal(b1-4)GlcNAc(b1-3)Gal(b1-4)GlcNAc(b1-3)Gal(b1-4)GlcNAc(b1-3)Gal(b1-4)GlcNAc(b1-2)Man(a1-3)[Gal(b1-4)GlcNAc(b1-3)Gal(b1-4)GlcNAc(b1-3)Gal(b1-4)GlcNAc(b1-3)Gal(b1-4)GlcNAc(b1-2)Man(a1-6)]Man(b1-4)GlcNAc(b1-4)GlcNAc
Outline: as §1

[4] = target: Gal(b1-4)GlcNAc(b1-3)Gal(b1-4)GlcNAc(b1-3)Gal(b1-4)GlcNAc(b1-3)Gal(b1-4)GlcNAc(b1-3)Gal(b1-4)GlcNAc(b1-3)Gal(b1-4)GlcNAc(b1-2)Man(a1-3)[Gal(b1-4)GlcNAc(b1-3)Gal(b1-4)GlcNAc(b1-3)Gal(b1-4)GlcNAc(b1-3)Gal(b1-4)GlcNAc(b1-3)Gal(b1-4)GlcNAc(b1-3)Gal(b1-4)GlcNAc(b1-2)Man(a1-6)]Man(b1-4)GlcNAc(b1-4)GlcNAc
Outline: as §1

[5] = target: Gal3S(b1-4)[Fuc(a1-3)]Glc6S
Outline: as §1

[6] = target: Gal3S6S(b1-4)GlcNAc
Outline: as §1

[7] = target: Gal6S(b1-4)GlcNAc6S
Outline: as §1

[8] = target: GlcNAc(a1-4)Gal(b1-4)GlcNAc(b1-3)Gal(b1-4)GlcNAc
Outline: as §1

[9] = target: GlcNAc(b1-2)Man(a1-3)[GlcNAc(b1-4)][GlcNAc(b1-2)Man(a1-6)]Man(b1-4)GlcNAc(b1-4)[Fuc(a1-6)]GlcNAc
Outline: as §1

[10] = target: GlcNAc(b1-3)Gal(b1-4)GlcNAc(b1-3)Gal(b1-4)GlcNAc(b1-3)Gal(b1-4)GlcNAc(b1-3)Gal(b1-4)GlcNAc(b1-2)Man(a1-3)[GlcNAc(b1-3)Gal(b1-4)GlcNAc(b1-3)Gal(b1-4)GlcNAc(b1-3)Gal(b1-4)GlcNAc(b1-3)Gal(b1-4)GlcNAc(b1-2)Man(a1-6)]Man(b1-4)GlcNAc(b1-4)GlcNAc
Outline: as §1

[11] = target: GlcNAc(b1-4)GlcNAc(b1-4)GlcNAc(b1-4)GlcNAc(b1-4)GlcNAc
Outline: as §1

[12] = target: Kdn(a2-3)Gal(b1-3)GalNAc
Outline: as §1

[13] = target: Neu5Ac(a2-3)Gal(b1-4)GlcNAc(b1-2)[Neu5Ac(a2-3)Gal(b1-4)GlcNAc(b1-4)]Man(a1-3)[GlcNAc(b1-4)][Neu5Ac(a2-3)Gal(b1-4)GlcNAc(b1-4)Man(a1-6)]Man(b1-4)GlcNAc(b1-4)GlcNAc
Outline: as §1

[14] = target: Neu5Ac(a2-3)Gal(b1-4)GlcNAc(b1-3)Gal(b1-4)GlcNAc(b1-2)Man(a1-3)[Neu5Ac(a2-3)Gal(b1-4)GlcNAc(b1-3)Gal(b1-4)GlcNAc(b1-2)Man(a1-6)]Man(b1-4)GlcNAc(b1-4)GlcNAc
Outline: as §1

[15] = target: Neu5Ac(a2-3)Gal(b1-4)GlcNAc(b1-6)[Neu5Ac(a2-3)Gal(b1-3)]GalNAc
Outline: as §1

[16] = target: Neu5Ac(a2-3)Gal(b1-4)[Fuc(a1-3)]GlcNAc6S
Outline: as §1

[17] = target: Neu5Ac(a2-3)[GalNAc(b1-4)]Gal(b1-4)GlcNAc
Outline: as §1

[18] = target: Neu5Ac(a2-6)Gal(b1-4)GlcNAc(b1-2)Man(a1-6)[Man(a1-3)]Man(b1-4)GlcNAc(b1-4)GlcNAc
Outline: as §1

[19] = target: Neu5Ac(a2-6)Gal(b1-4)GlcNAc(b1-3)GalNAc
Outline: as §1

[20] = target: Neu5Ac(a2-6)Gal(b1-4)GlcNAc(b1-3)[Neu5Ac(a2-6)Gal(b1-4)GlcNAc(b1-6)]GalNAc
Outline: as §1

[21] = target: Neu5Ac(a2-6)GalNAc(b1-4)GlcNAc6S
Outline: as §1

[22] = target: Neu5Ac(a2-8)Neu5Ac(a2-3)Gal(b1-4)GlcNAc
Outline: as §1

[23] = target: Neu5Ac(a2-8)Neu5Ac(a2-8)Neu5Ac
Outline: as §1

B1: PX14367B-bvu-516-23-516 (Bacteroides vulgatus) (protein)
chain: LDTIPTTYVDAGSVFGKTGDAEKVLNGGWNYLMETFNSYANPGYGAMLRANDAMGSDVVLNSKYGFRTHNEFSAIYGKGGTNTLSWLLAYRVINDCNGVLDNIDAAEGTQADRNRIKGQALALRGFLYLHLASCYSFAIDKDPDAVCAPIYTQSTDETIAAEGKPASSVSEVYAQSINDLEEALELIPETYVRDAKHKIDNEVVLGILSRACLYARQWEKAKTYSDKLLAKDNYLMTESEYKAGFNSVDNKEWIWGHAQTNDQSNASYQFHYLDTTTKGSYYYSFNVDPYFRDLFEDGDYRKEMLFWATDPGADVESAAYVWMRNSKFRFRDIENQLGDIVLMRVAEIYLINAEAKAHLNDPDAINKLNDLKTARGAKTIHTNLSQQDLLETIWLERRKELWGEGFSLIDIIRNQQTVVRNAYPEGPIDYIYTDENGQTHTLKKKTQGHRFFNFPDKSAFCPNSKYYLYRITDSEELANKNLYKDHPKLSIYTK
- glycan array binding signal (z-score) [1]: 0.011
- glycan array binding signal (z-score) [2]: 7.91
- glycan array binding signal (z-score) [3]: 0.812
- glycan array binding signal (z-score) [4]: 7.87
- glycan array binding signal (z-score) [5]: 2.87
- glycan array binding signal (z-score) [6]: -0.262
- glycan array binding signal (z-score) [7]: 6.08
- glycan array binding signal (z-score) [8]: -0.2
- glycan array binding signal (z-score) [9]: -0.049
- glycan array binding signal (z-score) [10]: -0.276
- glycan array binding signal (z-score) [11]: -0.245
- glycan array binding signal (z-score) [12]: -0.198
- glycan array binding signal (z-score) [13]: -0.262
- glycan array binding signal (z-score) [14]: -0.164
- glycan array binding signal (z-score) [15]: -0.354
- glycan array binding signal (z-score) [16]: -0.354
- glycan array binding signal (z-score) [17]: -0.356
- glycan array binding signal (z-score) [18]: 4.55
- glycan array binding signal (z-score) [19]: -0.386
- glycan array binding signal (z-score) [20]: 0.372
- glycan array binding signal (z-score) [21]: -0.208
- glycan array binding signal (z-score) [22]: -0.353
- glycan array binding signal (z-score) [23]: -0.342
